Assay outcomes deposited in PubChem by several laboratories.
CRFR2-BP ag = agonists of human CRF-binding protein/CRF-R2 receptor complex. HEK293 CRF-R2/CRF-BP, calcium dye fluorescence (FLIPR); percent of saturating CRF peptide response. activation, % at 13.2 µM. hit rate 0.46% among 350,000. AID 588473;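 active means activation of at least 50%, plus an integration ratio under a set limit after plate pattern correction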;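 further: plate controls were neutral control wells without compound for no effect and CRF at EC100 for full effect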
Myeloid diff MLP = promotes myeloid progenitor differentiation | ER-HoxA9 myeloid progenitors, lysozyme-GFP differentiation, flow cytometry | calls only at 10 µM | hit rate 1% among 360,000;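 active means normalized GFP-positive differentiation at or above the plate's own cutoff, the solvent-only control mean plus 3 SD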;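 further: cells exposed to compound for four days before flow analysis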
IDE inh = inhibitors of human insulin-degrading enzyme in cells; P14735; AID 434962; hit rate 0.41% among 320,000; inhibition, % at 5.59 µM; HEK cells, FAbetaB cleavage, fluorescence polarization;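 active means percent inhibition above the average of all tested compounds plus 3 SD, set per screening campaign, cut at about 16% in these data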;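 further: IDE supplied by intact live HEK cells; FP after avidin binding of uncleaved biotin substrate so inhibition keeps polarization high; 0% = DMSO wells and 100% = 60 µM reference IDE inhibitor Ii1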
Target sequence (P14735 whole entry, looked up): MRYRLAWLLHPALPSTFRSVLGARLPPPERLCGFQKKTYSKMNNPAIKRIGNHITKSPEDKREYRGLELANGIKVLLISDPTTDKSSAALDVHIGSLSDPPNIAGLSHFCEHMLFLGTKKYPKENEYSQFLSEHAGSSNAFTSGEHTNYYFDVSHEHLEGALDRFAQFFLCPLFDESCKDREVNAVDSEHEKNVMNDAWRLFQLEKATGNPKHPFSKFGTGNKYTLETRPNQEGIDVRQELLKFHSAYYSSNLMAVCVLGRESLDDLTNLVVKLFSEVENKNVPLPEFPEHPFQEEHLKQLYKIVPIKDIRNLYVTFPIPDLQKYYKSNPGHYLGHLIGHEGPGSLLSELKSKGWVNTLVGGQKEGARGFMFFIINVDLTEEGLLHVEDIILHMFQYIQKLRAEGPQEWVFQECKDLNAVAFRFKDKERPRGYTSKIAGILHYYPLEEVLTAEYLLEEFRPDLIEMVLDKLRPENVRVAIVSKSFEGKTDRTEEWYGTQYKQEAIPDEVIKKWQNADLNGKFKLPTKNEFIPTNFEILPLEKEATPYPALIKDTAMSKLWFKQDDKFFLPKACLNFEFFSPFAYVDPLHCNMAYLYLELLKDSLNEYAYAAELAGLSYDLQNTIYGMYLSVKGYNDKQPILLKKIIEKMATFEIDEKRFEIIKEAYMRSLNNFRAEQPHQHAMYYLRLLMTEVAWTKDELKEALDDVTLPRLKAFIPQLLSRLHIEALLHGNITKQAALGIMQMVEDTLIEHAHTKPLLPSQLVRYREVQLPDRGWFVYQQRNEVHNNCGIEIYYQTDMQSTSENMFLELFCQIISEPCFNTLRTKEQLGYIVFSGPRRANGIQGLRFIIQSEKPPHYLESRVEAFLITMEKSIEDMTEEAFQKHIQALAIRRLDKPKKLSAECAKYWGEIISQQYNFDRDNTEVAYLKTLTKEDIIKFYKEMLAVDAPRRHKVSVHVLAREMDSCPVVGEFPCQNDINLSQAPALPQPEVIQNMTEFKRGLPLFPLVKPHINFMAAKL
IDE act = boosts human insulin-degrading enzyme activity in HEK cells. hit rate 0.073% among 340,000. P14735. AID 493087. activation, % at 5.96 µM. FAbeta-B cleavage, fluorescence polarization; 0% vehicle, 100% cell-free pure enzyme wells;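 active means activation above the mean of all tested compounds plus 3 SD, set per screening campaign, cut at about 17% in these data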
CRFBP-R2 block = antagonists of CRF-binding protein/CRF-R2 receptor complex; HEK293 CRF-R2/CRF-BP, CRF-induced calcium fluorescence; inhibition, % at 11.8 µM; hit rate 0.59% among 350,000;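 active means inhibition of the ligand-induced calcium signal above about 50% at the single tested concentration, limit read from the data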
TPT1 inh = C. albicans TPT1 enzyme inhibition; recombinant caTPT1, FP RNA substrate dephosphorylation; AID 1962; inhibition, % at 5 µM; hit rate 0.81% among 300,000;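 active means inhibition above the mean of all tested compounds plus 3 SD, set per screening campaign, cut at about 24% in these data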;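 further: plate controls were DMSO alone for no effect and ferristatin control at 100 nM for full effect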
Myeloid diff = promotes myeloid progenitor differentiation; shares compounds with Myeloid diff MLP; calls only; ER-HoxA9 myeloid progenitors, GFP/Mac1 double-positive flow; hit rate 2% among 2,300;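 active means share of green or green-and-red cells above 9 and 9% in run 1 or 4 and 3% in run 2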
GFP autofluor = flagged as fluorescent in myeloid differentiation counter-screen; shares compounds with Myeloid diff MLP; ER-HoxA9 myeloid progenitors, no estrogen, GFP autofluorescence flow cytometry; vehicle wells 0%, positive control 100%; fluorescence response, % (no concentration beside the values); hit rate 7.4% among 2,300; AID 651707;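 active means over 5% cells positive for green fluorescent reporter, or over 2% positive for both it and APC stain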;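 further: range taken on the double positive population between DMSO and positive control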
Starred values were filed as active, the others as inactive. Compounds with a hit are over-represented: about 2.6% of the library has one in this group of screens.

`CC(=O)NCCNc1nc2cc(-c3cnn(CCC(C)C)c3)sc2c(=O)n1C` gave Myeloid diff MLP inactive.
`COc1ccc(C2=NN(C(N)=S)C(c3ccco3)C2)cc1` (stereo not given) gave CRFR2-BP ag 2.6, Myeloid diff MLP active, IDE inh -4.1, IDE act 3.2, CRFBP-R2 block -8.5, TPT1 inh 20.1, Myeloid diff inactive and GFP autofluor 0.0.
For CCC(CO)n1c(SCc2cc(=O)oc3cc(C)ccc23)nc2ccccc2c1=O (stereo not given) the results were CRFR2-BP ag 4.2, Myeloid diff MLP inactive, IDE inh 3.7, IDE act 2.9, CRFBP-R2 block -43.3, TPT1 inh -2.7, Myeloid diff active and GFP autofluor 0.8.
CSc1nc(Oc2ccc3ccccc3c2)c2sccc2n1 was read as CRFR2-BP ag 6.9, Myeloid diff MLP active, IDE inh 3.0, IDE act 0.4, CRFBP-R2 block 4.7, TPT1 inh -1.8, Myeloid diff inactive and GFP autofluor 0.0.
O=C(NCc1cccnc1)C1Cc2c(-c3ccc(Cl)cc3)ccnc2O1 (stereo not given) was read as Myeloid diff MLP active, Myeloid diff inactive and GFP autofluor 0.0.
`CN1CCN(S(=O)(=O)c2ccc(NC(=S)NC(=O)c3ccccc3)cc2)CC1` gave CRFR2-BP ag 1.1, Myeloid diff MLP active, IDE inh 2.8, IDE act 2.1, CRFBP-R2 block -6.7, TPT1 inh -4.3, Myeloid diff inactive and GFP autofluor 0.0.
Screening O=C(NC1CC1)c1sc2cc(Cl)ccc2c1Cl returned CRFR2-BP ag -2.5, Myeloid diff MLP inactive, IDE inh 0.7, IDE act -2.5, CRFBP-R2 block 5.2 and TPT1 inh 3.2.
COCC(=O)N1CCC(Oc2ccc(C(=O)NC(C)c3nc(C)sc3C)cc2)CC1 (stereo not given) was read as CRFR2-BP ag 0.6, Myeloid diff MLP inactive, IDE inh -3.6, IDE act 0.8, CRFBP-R2 block 1.8 and TPT1 inh -1.8.
For NC(=O)CC(NC(=O)c1ccccc1)c1ccc(NCc2ccc(F)cc2)c([N+](=O)[O-])c1 (stereo not given) the results were CRFR2-BP ag -0.9, Myeloid diff MLP active, IDE inh 2.4, IDE act 3.2, CRFBP-R2 block 15.7, TPT1 inh -3.6, Myeloid diff inactive and GFP autofluor 0.0.
For CC(C)c1ccc(/C=C(\NC(=O)c2ccccc2)C(=O)NCCCN2CCOCC2)cc1 the results were CRFR2-BP ag 0.1, Myeloid diff MLP inactive, IDE inh -1.6, IDE act 5.7, CRFBP-R2 block 16.1 and TPT1 inh -1.3.
Cc1cc(OC(=O)c2ccccc2F)c([N+](=O)[O-])c(=O)[nH]1 was read as CRFR2-BP ag 2.1, Myeloid diff MLP inactive, IDE inh 0.9, IDE act -1.1, CRFBP-R2 block -12.3 and TPT1 inh -3.6.
For Cn1ccc2c(N3CCCCCCC3)cc3c(c21)C1CCC3O1 (stereo not given) the results were Myeloid diff MLP active, Myeloid diff inactive and GFP autofluor 0.0.
For N#Cc1ccc(S(=O)(=O)N2CCN(CC(=O)NCC3(N4CCOCC4)CCCCC3)CC2)cc1 the results were CRFR2-BP ag -1.6, Myeloid diff MLP inactive, IDE inh 5.3, IDE act -2.9 and CRFBP-R2 block 6.1.
C=CCNC(=O)c1ccccc1NC(=O)c1ccccc1 was read as CRFR2-BP ag 4.4, Myeloid diff MLP inactive, IDE inh -0.3, IDE act -3.0, CRFBP-R2 block -14.0, TPT1 inh 1.2, Myeloid diff inactive and GFP autofluor 0.9.
Screening CCOC(=O)CC1C(=O)NCCN1S(=O)(=O)c1ccc(Cl)cc1 (stereo not given) returned CRFR2-BP ag 1.6, Myeloid diff MLP active, IDE inh -8.1, IDE act -0.2, CRFBP-R2 block -15.5, TPT1 inh -0.6, Myeloid diff inactive and GFP autofluor 0.0.
For O=C(NN1C(=O)/C(=C/c2cccs2)SC1=S)c1ccccc1 the results were CRFR2-BP ag -0.8, Myeloid diff MLP inactive, IDE inh 0.1, IDE act -1.9, CRFBP-R2 block 14.9 and TPT1 inh -0.7.
`CCOC(CNc1ncnc2c1cnn2C)OCC` gave CRFR2-BP ag -2.4, Myeloid diff MLP inactive, IDE inh -0.1, IDE act -0.4, CRFBP-R2 block 0.5 and TPT1 inh 2.5.
Screening CC(C)(C)c1ccc(C(=O)NCC(=O)N/N=C/c2cccnc2)cc1 returned CRFR2-BP ag 1.8, Myeloid diff MLP inactive, IDE inh -6.8, IDE act 5.2, CRFBP-R2 block -10.5 and TPT1 inh -4.3.
For COCCN(C(=O)CSc1nc2ccccc2s1)c1c(N)n(Cc2ccccc2)c(=O)[nH]c1=O the results were CRFR2-BP ag 12.7, Myeloid diff MLP active, IDE act -1.0, CRFBP-R2 block 7.5, Myeloid diff inactive and GFP autofluor 3.2.
Screening Cc1ccc(N2C(=S)N=C(Nc3ccccc3C)C23CCOC(C)(C)C3)cc1 (stereo not given) returned CRFR2-BP ag -3.2, Myeloid diff MLP inactive, IDE inh 5.8, IDE act 2.3, CRFBP-R2 block 26.7 and TPT1 inh -2.6.
Screening COCc1cc(C)nc(OCC(=O)N/N=C/c2ccc(-c3cc([N+](=O)[O-])ccc3Cl)o2)c1C#N returned CRFR2-BP ag -4.0, Myeloid diff MLP inactive, IDE inh 5.5, IDE act 0.0, CRFBP-R2 block 41.4 and TPT1 inh 4.2.
`Cc1ccc(S(=O)(=O)N2CC3C(=O)CC(c4ccccc4)N(S(=O)(=O)c4ccc(C)cc4)C3CC2c2cccc(Cl)c2)cc1` (stereo not given) gave Myeloid diff MLP active, Myeloid diff inactive and GFP autofluor 0.6.
For O=C(CN1CCCCC1)Nc1nnc(-c2ccc([N+](=O)[O-])cc2)s1 the results were CRFR2-BP ag 9.6, Myeloid diff MLP inactive, IDE inh 0.6, IDE act -3.1, CRFBP-R2 block 11.6, TPT1 inh -1.4, Myeloid diff inactive and GFP autofluor 0.0.
Screening COc1cccc(C(=O)COC(=O)C(C)N2C(=O)c3ccccc3C2=O)c1 (stereo not given) returned CRFR2-BP ag -1.2, Myeloid diff MLP inactive, IDE inh 4.2, IDE act 1.4, CRFBP-R2 block -3.6, TPT1 inh -3.0, Myeloid diff inactive and GFP autofluor 0.0.
For Cc1cc(C(F)(F)F)c2c(n1)sc1c(O)cc(=O)[nH]c12 the results were CRFR2-BP ag -2.9, Myeloid diff MLP inactive, IDE inh 4.1, IDE act 0.6, CRFBP-R2 block 25.7 and TPT1 inh -4.7.
